# Measured values published in PubChem BioAssay (NCATS).
# Inconclusive results are not listed. A call without a number means that no potency is given here. Values without a mark were called inactive. Calls of active or inactive are those of the source. Calls follow the shape of the dose curve; as a rule, active = well fitted curve in the direction sought with a large enough effect; inconclusive = small, poorly fitted or top-dose-only effect, or another doubt; inactive = no such curve, though single readings can be large; an effect the other way counts as inactive or inconclusive.
# Tests used:
# [1] = qHTS of pediatric cancer cell lines to identify multiple opportunities for drug repurposing: Primary screen for BT-37 cells (AID 1347094); also: series mostly up to about 57 µM
# Summary of the method: (§1)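 Quantitative HTS format: each compound titrated (MIPE 11 points from 0.78 nM, NPC 8 points from 0.59 nM) onto cells plated 5 hours earlier. After 48 h at 37 degrees C, CellTiter-Glo luminescence was recorded.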
# [2] = qHTS of pediatric cancer cell lines to identify multiple opportunities for drug repurposing: Primary screen for NB-EBc1 cells (AID 1347095)
# Summary of the method: as §1
# [3] = qHTS of pediatric cancer cell lines to identify multiple opportunities for drug repurposing: Primary screen for U-2 OS cells (AID 1347096); also: nearly all actives have a fitted effect of over 50% in size
# Summary of the method: (§2)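 Viability after 48 h compound treatment at 37C, 500-1,000 cells/well, read as ATP luminescence with CellTiter-Glo. Primary screens used 11-point (MIPE, 0.78 nM-46 µM) or 8-point (NPC, 0.59 nM-46 µM) final concentrations; follow-up screens used 11-point dilutions.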
# [4] = qHTS of pediatric cancer cell lines to identify multiple opportunities for drug repurposing: Primary screen for Saos-2 cells (AID 1347097); also: nearly all actives have a fitted effect of over 40% in size
# Summary of the method: as §1
# [5] = qHTS of pediatric cancer cell lines to identify multiple opportunities for drug repurposing: Primary screen for SK-N-SH cells (AID 1347098);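 also: DMSO served as neutral control and bortezomib at 2.3 µM as positive control; nearly all actives have a fitted effect of over 65% in size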
# Summary of the method: (§3)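 Cells (500-1,000/well) rested 5 h, then received compounds for 48 h; metabolically active cells were measured by CellTiter-Glo luminescence. Final concentrations spanned up to 46 µM (MIPE, 11-point) or 0.59 nM-46 µM (NPC, 8-point) in primary screens, 11-point in follow-ups.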
# [6] = qHTS of pediatric cancer cell lines to identify multiple opportunities for drug repurposing: Primary screen for NB1643 cells (AID 1347099); also: nearly all actives have a fitted effect of over 50% in size
# Summary of the method: as §1
# [7] = qHTS of pediatric cancer cell lines to identify multiple opportunities for drug repurposing: Primary screen for LAN-5 cells (AID 1347100)
# Summary of the method: as §2
# [8] = qHTS of pediatric cancer cell lines to identify multiple opportunities for drug repurposing: Primary screen for BT-12 cells (AID 1347101); also: nearly all actives have a fitted effect of over 25% in size
# Summary of the method: as §3
# [9] = qHTS of pediatric cancer cell lines to identify multiple opportunities for drug repurposing: Primary screen for Rh18 cells (AID 1347102); also: nearly all actives have a fitted effect of over 65% in size
# Summary of the method: as §2
# [10] = qHTS of pediatric cancer cell lines to identify multiple opportunities for drug repurposing: Primary screen for OHS-50 cells (AID 1347103); also: nearly all actives have a fitted effect of over 40% in size; also: potency is read from the fitted curve at half-maximal effect
# Summary of the method: as §3
# [11] = qHTS of pediatric cancer cell lines to identify multiple opportunities for drug repurposing: Primary screen for RD cells (AID 1347104); also: nearly all actives have a fitted effect of over 55% in size
# Summary of the method: as §1
# [12] = qHTS of pediatric cancer cell lines to identify multiple opportunities for drug repurposing: Primary screen for MG 63 (6-TG R) cells (AID 1347105); also: nearly all actives have a fitted effect of over 50% in size; also: potency is read from the fitted curve at half-maximal effect
# Summary of the method: as §1
# [13] = qHTS of pediatric cancer cell lines to identify multiple opportunities for drug repurposing: Primary screen for control Hh wild type fibroblast cells (AID 1347106);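 also: series mostly up to about 46 µM; a drop in luminescence marks cytotoxicity and a rise apparent proliferation; nearly all actives have a fitted effect of over 55% in size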
# Summary of the method: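 Cells (500-1,000/well) in growth media were settled 5 h at 37 degrees C, then given compounds for 48 h. Viability was read as CellTiter-Glo luminescence. Primary runs used MIPE at 11 points (0.78 nM-46 µM) and NPC at 8 points (0.59 nM-46 µM); follow-ups used 11 points.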
# [14] = qHTS of pediatric cancer cell lines to identify multiple opportunities for drug repurposing: Primary screen for Rh30 cells (AID 1347107); also: series mostly up to about 46 µM; nearly all actives have a fitted effect of over 75% in size
# Summary of the method: as §2
# [15] = qHTS of pediatric cancer cell lines to identify multiple opportunities for drug repurposing: Primary screen for Rh41 cells (AID 1347108);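 also: series mostly up to about 46 µM; luminescence drop marks cytotoxic hits; nearly all actives have a fitted effect of over 70% in size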
# Summary of the method: as §1
Compound,Potency [1],Potency [2],Potency [3],Potency [4],Potency [5],Potency [6],Potency [7],Potency [8],Potency [9],Potency [10],Potency [11],Potency [12],outcome [13],outcome [14],Potency [15]
CCOc1ccc2ccccc2c1C(=O)N[C@@H]1C(=O)N2[C@@H]1SC(C)(C)[C@@H]2C(=O)O,inactive,inactive,inactive,inactive,inactive,inactive,inactive,inactive,inactive,inactive,inactive,inactive,inactive,inactive,inactive
NC(=O)c1ncn([C@@H]2O[C@H](CO)[C@@H](O)[C@H]2O)c1N,inactive,inactive,inactive,inactive,inactive,inactive,inactive,inactive,inactive,inactive,inactive,inactive,inactive,inactive,inactive
NC(=O)NC(=O)Cc1ccccc1,inactive,inactive,inactive,inactive,inactive,inactive,inactive,inactive,inactive,inactive,inactive,inactive,inactive,inactive,inactive
CC(=O)Oc1ccc(C2(c3ccc(OC(C)=O)cc3)C(=O)Nc3ccccc32)cc1,inactive,inactive,inactive,inactive,inactive,inactive,inactive,inactive,inactive,1100 nM (active),inactive,168 nM (active),inactive,inactive,inactive
C=CCn1c(=O)n([C@@H]2O[C@H](CO)[C@@H](O)[C@H]2O)c2nc(N)[nH]c(=O)c21,inactive,inactive,inactive,inactive,inactive,inactive,inactive,inactive,inactive,inactive,inactive,inactive,inactive,inactive,inactive
Cc1cc2c(cc1S(N)(=O)=O)S(=O)(=O)CCC2,inactive,inactive,inactive,inactive,inactive,inactive,inactive,inactive,inactive,–,inactive,inactive,inactive,inactive,inactive
COc1ccccc1O,inactive,inactive,inactive,inactive,inactive,inactive,inactive,inactive,inactive,inactive,inactive,–,inactive,inactive,inactive
Nc1ncnc2c1ncn2[C@@H]1O[C@H](CO)[C@@H](O)[C@H]1O,inactive,inactive,inactive,inactive,inactive,inactive,inactive,inactive,inactive,–,inactive,inactive,inactive,inactive,inactive
C[C@H](N)[C@H](O)c1cccc(O)c1,inactive,inactive,inactive,inactive,inactive,inactive,inactive,inactive,inactive,–,inactive,inactive,inactive,inactive,inactive
NS(=O)(=O)c1cc2c(cc1C(F)(F)F)NC(Cc1ccccc1)NS2(=O)=O (stereo not drawn),inactive,inactive,inactive,inactive,inactive,inactive,inactive,inactive,inactive,inactive,inactive,inactive,inactive,inactive,inactive
CCOC(=O)c1ccc(O)cc1,inactive,inactive,inactive,inactive,inactive,inactive,inactive,inactive,inactive,–,inactive,inactive,inactive,inactive,inactive
CCCCN1CCCC[C@H]1C(=O)Nc1c(C)cccc1C,inactive,inactive,inactive,inactive,inactive,inactive,inactive,inactive,inactive,–,inactive,inactive,inactive,inactive,inactive
CN1[C@@H]2CC(OC(=O)[C@H](CO)c3ccccc3)C[C@H]1[C@@H]1O[C@@H]12 (stereo partly drawn),inactive,inactive,inactive,inactive,inactive,inactive,inactive,inactive,inactive,inactive,–,inactive,inactive,inactive,–
CCCCOc1cc(C(=O)OCCN(CC)CC)ccc1N,inactive,inactive,inactive,inactive,inactive,inactive,inactive,inactive,inactive,–,inactive,inactive,inactive,inactive,inactive
Nc1ccc(S(=O)(=O)Nc2ccccc2)cc1,inactive,inactive,inactive,inactive,inactive,inactive,inactive,inactive,inactive,–,inactive,inactive,inactive,inactive,inactive
CC1=C(C/C=C(\C)CCC[C@H](C)CCC[C@H](C)CCCC(C)C)C(=O)c2ccccc2C1=O,inactive,inactive,inactive,inactive,inactive,inactive,inactive,inactive,inactive,–,inactive,inactive,inactive,inactive,inactive
O=C(Oc1ccccc1C(=O)O)c1ccccc1O,inactive,inactive,inactive,inactive,inactive,inactive,inactive,inactive,inactive,–,inactive,inactive,inactive,inactive,inactive
COc1ccc2[nH]c(S(=O)Cc3ncc(C)c(OC)c3C)nc2n1 (stereo not drawn),inactive,inactive,inactive,inactive,inactive,inactive,inactive,inactive,inactive,inactive,inactive,inactive,inactive,inactive,inactive
